Data as given in the supplement of paper PMC10849652.
Of roughly 7,900 targets only a part is listed; those with a hit were picked by preference. About 0.6% of all pairs of compound and target were hits. A number with no mark means an inactive call.

What was measured:
Assay in all cases: log2 fold change, soluble protein after heating vs DMSO (PISA); higher = thermal stabilisation; K562 cells, 10 uM, 30 min; active = over 0.2 and 3.5 SD of the protein, either way, in both replicates (recomputed)
saracatinib = compound: CN1CCN(CCOc2cc(OC3CCOCC3)c3c(Nc4c(Cl)ccc5c4OCO5)ncnc3c2)CC1 [saracatinib]
Method in brief: (§1)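 Thermal stability values are relative to control samples and come from duplicates. They are expressed as log2 fold changes. For measurement, K562 cells (2×10^6 cells/mL) received 10 μM compound for 30 min, and aliquots were heated for 3 min over 48°C-58°C, pooled, and extracted at 4°C in PBS with 0.5% NP-40. Soluble protein, the supernatant after 21,000xg for 90 min, was quantified by TMTpro 16plex LC-MS/MS with equalised channel sums.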

sotrastaurin = compound: CN1CCN(c2nc(C3=C(c4c[nH]c5ccccc45)C(=O)NC3=O)c3ccccc3n2)CC1 [sotrastaurin]
Method in brief: as §1

alvocidib = compound: CN1CC[C@H](c2c(O)cc(O)c3c(=O)cc(-c4ccccc4Cl)oc23)[C@H](O)C1 [alvocidib]
Method in brief: as §1

Tubastatin A = compound: CN1CCc2c(c3ccccc3n2Cc2ccc(C(=O)NO)cc2)C1 [Tubastatin A]
Method in brief: as §1

[1] = compound: CNC(=O)C1=CC=CC=C1NC2=NC(=NC=C2Cl)NC3=C(C=C(C=C3)N4CCOCC4)OC
Method in brief: as §1

defactinib = compound: CNC(=O)c1ccc(Nc2ncc(C(F)(F)F)c(NCc3nccnc3N(C)S(C)(=O)=O)n2)cc1 [defactinib]
Method in brief: as §1

rucaparib = compound: CNCc1ccc(-c2[nH]c3cc(F)cc4c3c2CCNC4=O)cc1 [rucaparib]
Method in brief: as §1

[2] = compound: CNc1nc(-c2ccc3c(N)n[nH]c3c2)cc(N2C[C@@H](C(=O)NC3CCCCC3)CC[C@H]2C)n1
Method in brief: as §1

encorafenib = compound: COC(=O)N[C@@H](C)CNc1nccc(-c2cn(C(C)C)nc2-c2cc(Cl)cc(NS(C)(=O)=O)c2F)n1 [encorafenib]
Method in brief: as §1

[3] = compound: COC(=O)[C@H](CCSC)NC(=O)C1=C(C=C(C=C1)NC[C@H](CS)N)C2=CC=CC=C2
Method in brief: as §1

[4] = compound: COC1=CC=C(C=C1)CN2C=CC3=C2C=C(C=C3)C(=O)NO
Method in brief: as §1

filanesib = compound: CON(C)C(=O)N1N=C(c2cc(F)ccc2F)S[C@@]1(CCCN)c1ccccc1 [filanesib]
Method in brief: as §1

zotarolimus = compound: CO[C@H]1C[C@@H]2CC[C@@H](C)[C@@](O)(O2)C(=O)C(=O)N2CCCC[C@H]2C(=O)O[C@H]([C@H](C)C[C@@H]2CC[C@H](n3cnnn3)[C@H](OC)C2)CC(=O)[C@H](C)/C=C(\C)[C@@H](O)[C@@H](OC)C(=O)[C@H](C)C[C@H](C)/C=C/C=C/C=C/1C [zotarolimus]
Method in brief: as §1

idasanutlin = compound: COc1cc(C(=O)O)ccc1NC(=O)[C@@H]1N[C@@H](CC(C)(C)C)[C@](C#N)(c2ccc(Cl)cc2F)[C@H]1c1cccc(Cl)c1F [idasanutlin]
Method in brief: as §1

alisertib = compound: COc1cc(Nc2ncc3c(n2)-c2ccc(Cl)cc2C(c2c(F)cccc2OC)=NC3)ccc1C(=O)O [alisertib]
Method in brief: as §1

[5] = compound: COc1cc2nc(-c3cc(F)ccc3O)nc(N[C@@H]3CNC[C@H]3C(C)(C)O)c2cc1OC
Method in brief: as §1

gefitinib = compound: COc1cc2ncnc(Nc3ccc(F)c(Cl)c3)c2cc1OCCCN1CCOCC1 [gefitinib]
Method in brief: as §1

[6] = compound: COc1cccc2cc(-c3nc([C@H]4CC[C@H](C(=O)O)CC4)n4ncnc(N)c34)[nH]c12
Method in brief: as §1

lapatinib = compound: CS(=O)(=O)CCNCc1ccc(-c2ccc3ncnc(Nc4ccc(OCc5cccc(F)c5)c(Cl)c4)c3c2)o1 [lapatinib]
Method in brief: as §1

pictilisib = compound: CS(=O)(=O)N1CCN(Cc2cc3nc(-c4cccc5[nH]ncc45)nc(N4CCOCC4)c3s2)CC1 [pictilisib]
Method in brief: as §1

Chain of UniProt Q6P6C2 (Q6P6C2 whole entry, looked up): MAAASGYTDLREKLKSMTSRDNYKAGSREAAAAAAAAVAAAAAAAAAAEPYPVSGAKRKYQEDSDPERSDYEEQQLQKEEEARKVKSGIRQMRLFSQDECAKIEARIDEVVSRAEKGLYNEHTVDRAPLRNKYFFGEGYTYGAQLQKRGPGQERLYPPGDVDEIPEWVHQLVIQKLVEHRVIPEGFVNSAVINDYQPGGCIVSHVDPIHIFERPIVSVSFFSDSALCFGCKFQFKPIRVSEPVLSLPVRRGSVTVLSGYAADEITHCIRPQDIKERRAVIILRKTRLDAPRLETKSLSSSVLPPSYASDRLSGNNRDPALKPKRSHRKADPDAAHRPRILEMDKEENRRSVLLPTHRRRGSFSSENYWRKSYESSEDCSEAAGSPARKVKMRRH
Chain of UniProt Q8N6D5 (Q8N6D5 whole entry, looked up): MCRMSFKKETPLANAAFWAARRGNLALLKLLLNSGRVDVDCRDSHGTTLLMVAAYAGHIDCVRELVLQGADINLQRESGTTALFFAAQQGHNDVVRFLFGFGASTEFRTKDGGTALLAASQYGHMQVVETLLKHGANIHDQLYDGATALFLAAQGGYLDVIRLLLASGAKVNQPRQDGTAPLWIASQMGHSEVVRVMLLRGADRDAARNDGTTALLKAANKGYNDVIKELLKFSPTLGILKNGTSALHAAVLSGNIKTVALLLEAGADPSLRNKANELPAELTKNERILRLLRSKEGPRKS
Chain of UniProt Q9Y673 (Q9Y673 whole entry, looked up): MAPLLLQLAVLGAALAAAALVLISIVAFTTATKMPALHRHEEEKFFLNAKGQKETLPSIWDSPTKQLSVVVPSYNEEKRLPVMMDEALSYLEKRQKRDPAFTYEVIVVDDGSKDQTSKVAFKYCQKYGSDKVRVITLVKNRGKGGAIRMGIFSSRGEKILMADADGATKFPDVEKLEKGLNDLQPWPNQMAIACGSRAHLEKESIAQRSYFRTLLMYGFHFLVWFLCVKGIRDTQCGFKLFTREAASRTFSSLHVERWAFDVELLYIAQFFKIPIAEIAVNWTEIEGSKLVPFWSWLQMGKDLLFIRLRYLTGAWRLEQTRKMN
Chain of UniProt Q9BRQ8 (Q9BRQ8 whole entry, looked up): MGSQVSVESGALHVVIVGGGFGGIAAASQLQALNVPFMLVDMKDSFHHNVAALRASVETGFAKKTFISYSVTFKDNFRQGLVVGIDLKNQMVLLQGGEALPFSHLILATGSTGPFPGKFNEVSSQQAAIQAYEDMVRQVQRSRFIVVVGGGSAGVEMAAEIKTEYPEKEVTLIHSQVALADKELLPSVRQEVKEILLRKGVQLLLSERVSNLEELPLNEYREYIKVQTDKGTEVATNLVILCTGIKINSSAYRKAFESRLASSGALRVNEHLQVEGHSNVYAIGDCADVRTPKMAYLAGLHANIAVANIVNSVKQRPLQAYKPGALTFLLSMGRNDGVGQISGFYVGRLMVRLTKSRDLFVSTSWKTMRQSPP
Chain of UniProt O14965 (O14965 whole entry, looked up): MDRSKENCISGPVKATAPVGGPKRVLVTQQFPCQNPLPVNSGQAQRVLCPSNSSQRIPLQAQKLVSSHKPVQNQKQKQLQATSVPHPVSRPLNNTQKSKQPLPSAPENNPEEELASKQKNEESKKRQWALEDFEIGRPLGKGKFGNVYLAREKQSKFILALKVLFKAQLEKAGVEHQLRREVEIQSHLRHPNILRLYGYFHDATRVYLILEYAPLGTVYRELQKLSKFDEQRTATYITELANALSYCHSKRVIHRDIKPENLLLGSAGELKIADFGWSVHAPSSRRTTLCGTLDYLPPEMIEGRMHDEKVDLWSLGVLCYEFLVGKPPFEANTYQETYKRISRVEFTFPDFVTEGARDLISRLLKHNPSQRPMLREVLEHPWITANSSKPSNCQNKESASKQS
Chain of UniProt Q96GS6 (Q96GS6 whole entry, looked up): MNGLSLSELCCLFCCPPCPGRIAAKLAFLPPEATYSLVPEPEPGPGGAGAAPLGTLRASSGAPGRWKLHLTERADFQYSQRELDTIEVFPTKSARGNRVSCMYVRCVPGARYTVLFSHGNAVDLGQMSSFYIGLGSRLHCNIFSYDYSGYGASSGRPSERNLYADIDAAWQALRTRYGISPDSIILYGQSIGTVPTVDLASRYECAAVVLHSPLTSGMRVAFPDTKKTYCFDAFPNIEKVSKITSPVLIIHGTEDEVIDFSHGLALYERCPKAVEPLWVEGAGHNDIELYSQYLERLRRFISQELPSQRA
Chain of UniProt O95782 (O95782 whole entry, looked up): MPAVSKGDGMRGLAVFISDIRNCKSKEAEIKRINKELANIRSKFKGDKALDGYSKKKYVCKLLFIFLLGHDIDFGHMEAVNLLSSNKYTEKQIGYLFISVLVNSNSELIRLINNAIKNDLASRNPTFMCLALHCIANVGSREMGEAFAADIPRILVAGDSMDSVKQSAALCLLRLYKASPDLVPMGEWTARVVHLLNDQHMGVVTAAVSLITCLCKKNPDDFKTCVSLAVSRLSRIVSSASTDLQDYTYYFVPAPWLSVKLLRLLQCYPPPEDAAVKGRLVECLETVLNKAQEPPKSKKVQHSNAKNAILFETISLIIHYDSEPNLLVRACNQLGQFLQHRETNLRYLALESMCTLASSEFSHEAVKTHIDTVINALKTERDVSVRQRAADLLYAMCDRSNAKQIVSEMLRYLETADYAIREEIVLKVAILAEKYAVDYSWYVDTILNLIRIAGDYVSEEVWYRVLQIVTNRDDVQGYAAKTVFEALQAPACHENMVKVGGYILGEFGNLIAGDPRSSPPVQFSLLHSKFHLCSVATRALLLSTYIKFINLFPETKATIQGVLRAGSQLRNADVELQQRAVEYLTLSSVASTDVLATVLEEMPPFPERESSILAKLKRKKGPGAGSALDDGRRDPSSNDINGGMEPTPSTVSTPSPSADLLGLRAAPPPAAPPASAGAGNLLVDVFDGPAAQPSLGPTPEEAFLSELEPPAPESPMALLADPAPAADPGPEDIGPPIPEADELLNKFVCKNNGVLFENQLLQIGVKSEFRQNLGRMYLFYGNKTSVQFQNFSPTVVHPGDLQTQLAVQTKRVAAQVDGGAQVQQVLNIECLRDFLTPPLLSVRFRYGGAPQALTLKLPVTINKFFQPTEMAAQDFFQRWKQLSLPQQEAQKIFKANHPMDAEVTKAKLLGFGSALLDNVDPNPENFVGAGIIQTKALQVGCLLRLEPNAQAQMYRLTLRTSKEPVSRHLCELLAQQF
Chain of UniProt P35611 (P35611 whole entry, looked up): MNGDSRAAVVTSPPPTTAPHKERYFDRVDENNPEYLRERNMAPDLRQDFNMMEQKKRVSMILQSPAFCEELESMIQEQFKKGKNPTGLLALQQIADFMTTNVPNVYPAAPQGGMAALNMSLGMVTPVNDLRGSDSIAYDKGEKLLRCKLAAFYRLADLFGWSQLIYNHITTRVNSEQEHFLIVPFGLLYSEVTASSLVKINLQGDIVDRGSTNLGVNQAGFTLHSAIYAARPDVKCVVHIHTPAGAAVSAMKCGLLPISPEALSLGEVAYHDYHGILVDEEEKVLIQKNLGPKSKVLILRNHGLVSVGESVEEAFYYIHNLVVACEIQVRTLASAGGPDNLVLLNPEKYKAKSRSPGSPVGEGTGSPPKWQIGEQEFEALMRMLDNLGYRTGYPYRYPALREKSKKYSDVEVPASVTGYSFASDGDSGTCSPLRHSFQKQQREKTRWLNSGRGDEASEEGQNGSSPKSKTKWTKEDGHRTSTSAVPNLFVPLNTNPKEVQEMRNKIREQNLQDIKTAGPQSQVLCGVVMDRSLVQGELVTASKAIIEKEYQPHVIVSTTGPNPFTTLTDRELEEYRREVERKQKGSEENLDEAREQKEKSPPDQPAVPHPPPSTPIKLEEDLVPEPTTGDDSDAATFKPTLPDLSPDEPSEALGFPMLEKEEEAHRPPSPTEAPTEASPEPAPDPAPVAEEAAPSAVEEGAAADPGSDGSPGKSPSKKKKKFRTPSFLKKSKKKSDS
Chain of UniProt P49189 (P49189 whole entry, looked up): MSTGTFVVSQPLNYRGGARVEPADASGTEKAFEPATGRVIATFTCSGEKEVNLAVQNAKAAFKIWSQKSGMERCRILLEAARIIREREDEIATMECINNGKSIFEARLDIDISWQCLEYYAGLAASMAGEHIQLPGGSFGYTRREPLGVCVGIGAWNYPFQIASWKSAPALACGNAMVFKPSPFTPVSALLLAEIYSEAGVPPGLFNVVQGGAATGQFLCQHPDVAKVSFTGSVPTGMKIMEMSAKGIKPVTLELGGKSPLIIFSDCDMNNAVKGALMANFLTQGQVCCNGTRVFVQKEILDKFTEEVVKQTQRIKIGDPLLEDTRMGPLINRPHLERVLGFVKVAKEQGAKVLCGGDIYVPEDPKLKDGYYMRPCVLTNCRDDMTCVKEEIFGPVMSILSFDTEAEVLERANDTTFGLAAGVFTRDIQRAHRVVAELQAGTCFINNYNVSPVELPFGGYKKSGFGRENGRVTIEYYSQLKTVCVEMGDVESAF
Chain of UniProt Q8N6T3 (Q8N6T3 whole entry, looked up): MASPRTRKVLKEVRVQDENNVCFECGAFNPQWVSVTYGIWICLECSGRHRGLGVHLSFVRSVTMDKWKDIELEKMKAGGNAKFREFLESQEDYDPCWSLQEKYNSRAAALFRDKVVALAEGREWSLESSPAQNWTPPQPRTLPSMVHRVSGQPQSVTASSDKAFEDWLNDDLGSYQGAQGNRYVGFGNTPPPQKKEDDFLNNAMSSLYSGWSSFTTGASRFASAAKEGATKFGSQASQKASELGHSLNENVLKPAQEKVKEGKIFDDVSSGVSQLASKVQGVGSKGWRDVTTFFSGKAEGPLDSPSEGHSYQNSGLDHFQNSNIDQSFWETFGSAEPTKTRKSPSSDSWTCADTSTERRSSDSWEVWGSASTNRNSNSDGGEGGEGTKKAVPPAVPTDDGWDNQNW
Chain of UniProt Q9Y3D8 (Q9Y3D8 whole entry, looked up): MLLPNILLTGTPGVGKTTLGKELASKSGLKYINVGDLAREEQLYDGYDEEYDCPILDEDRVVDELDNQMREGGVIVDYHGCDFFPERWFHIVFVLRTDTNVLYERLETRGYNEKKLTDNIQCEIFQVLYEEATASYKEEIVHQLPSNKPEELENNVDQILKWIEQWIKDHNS

| Target | log2 fold change (saracatinib) | log2 fold change (sotrastaurin) | log2 fold change (alvocidib) | log2 fold change (Tubastatin A) | log2 fold change [1] | log2 fold change (defactinib) | log2 fold change (rucaparib) | log2 fold change [2] | log2 fold change (encorafenib) | log2 fold change [3] | log2 fold change [4] | log2 fold change (filanesib) | log2 fold change (zotarolimus) | log2 fold change (idasanutlin) | log2 fold change (alisertib) | log2 fold change [5] | log2 fold change (gefitinib) | log2 fold change [6] | log2 fold change (lapatinib) | log2 fold change (pictilisib) |
| --- | --- | --- | --- | --- | --- | --- | --- | --- | --- | --- | --- | --- | --- | --- | --- | --- | --- | --- | --- | --- |
| ADD1 isoform 3 (UniProt P35611) | 0.095 | -0.031 | -0.088 | -0.002 | 0.008 | -0.039 | -0.018 | 0 | -0.024 | 0.031 | 0.071 | 0.013 | -0.025 | 0.014 | -0.059 | -0.009 | 0.007 | 0.066 | 0.015 | -0.004 |
| ARFGAP1 (UniProt Q8N6T3) | -0.021 | -0.086 | -0.029 | 0.034 | 0.068 | -0.158 | -0.048 | -0.087 | 0.068 | -0.044 | 0.03 | 0.034 | 0.047 | 0.028 | 0.047 | 0 | -0.022 | -0.015 | -0.038 | -0.007 |
| ATRN (UniProt O75882) | 0.05 | -0.047 | -0.024 | 0.012 | -0.017 | -0.065 | 0.022 | 0.12 | -0.05 | 0.045 | -0.243 | -0.037 | 0 | -0.032 | 0.095 | -0.004 | 0.108 | 0.111 | 0.043 | 0.153 |
| ALKBH5 (UniProt Q6P6C2) | -0.006 | -0.044 | 0.092 | 0.118 | -0.185 | 0.021 | 0.11 | 0.035 | -0.048 | 0.003 | 0.124 | 0.001 | -0.067 | 0.016 | -0.12 | 0.044 | 0.023 | -0.138 | -0.008 | 0.094 |
| ALG5 (UniProt Q9Y673) | -0.011 | -0.071 | -0.088 | 0.005 | 0.016 | -0.055 | -0.113 | 0.008 | -0.025 | -0.036 | 0 | -0.054 | 0.039 | -0.139 | 0.675 | 0.095 | 0.023 | 0.013 | 0.046 | 0.075 |
| AURKA (UniProt O14965) | -0.019 | -0.02 | -0.03 | 0.011 | 0.974 (active) | 0.722 (active) | 0.073 | 0.201 | 0.033 | 0.071 | 0.021 | 0.009 | -0.021 | -0.095 | 1.36 (active) | 0.048 | -0.03 | 0.01 | 0.025 | 0.055 |
| ACAD9 (UniProt Q9H845) | 0.008 | 0.004 | -0.012 | -0.041 | -0.001 | -0.026 | -0.038 | -0.025 | -0.004 | -0.015 | -0.005 | -0.069 | -0.017 | 0.017 | -0.012 | 0.03 | 0.016 | 0.083 | -0.015 | 0.082 |
| AUP1 (UniProt Q9Y679) | 0.052 | -0.116 | -0.062 | 0.031 | -0.062 | -0.015 | -0.04 | -0.041 | 0.029 | -0.037 | -0.069 | -0.269 (active) | -0.014 | -0.022 | -0.013 | -0.163 | -0.034 | 0.022 | -0.007 | -0.059 |
| ARFGAP2 (UniProt Q8N6H7) | 0.037 | -0.051 | -0.083 | 0.03 | 0.025 | -0.023 | 0.017 | 0.017 | 0.05 | -0.02 | -0.067 | 0.024 | -0.005 | -0.029 | -0.058 | 0.156 | -0.004 | -0.064 | -0.001 | 0.013 |
| ANKRD29 (UniProt Q8N6D5) | -0.089 | -0.011 | -0.016 | 0.27 | -0.02 | -0.04 | -0.227 | 0.118 | 0 | -0.038 | 0.339 | -0.122 | 0.011 | -0.077 | -0.044 | 0.279 | -0.066 | -0.08 | -0.126 | 0.177 |
| ACAP2 (UniProt Q15057) | -0.02 | -0.029 | -0.068 | 0.001 | 0.031 | -0.032 | -0.016 | -0.04 | 0.062 | -0.026 | -0.001 | 0.119 | 0.01 | -0.047 | 0.011 | 0.283 (active) | 0.02 | 0.014 | 0.015 | -0.059 |
| AIFM2 (UniProt Q9BRQ8) | 0.017 | 0.08 | -0.02 | -0.026 | -0.016 | -0.029 | 0.011 | 0.003 | -0.017 | -0.01 | -0.019 | -0.025 | 0.097 | -0.017 | -0.078 | 0.023 | 0.096 | 0.061 | 0.135 | 0.121 |
| ALDH9A1 isoform 3 (UniProt P49189) | -0.019 | 0.01 | -0.007 | -0.024 | 0.05 | -0.024 | -0.054 | -0.009 | -0.016 | -0.005 | -0.006 | -0.04 | 0.001 | -0.006 | 0.017 | -0.01 | -0.028 | 0.041 | -0.007 | -0.002 |
| AP2A1 (UniProt O95782) | 0.049 | 0.001 | 0.027 | 0.001 | 0.004 | 0.012 | 0.01 | -0.047 | 0.032 | -0.038 | 0.044 | 0.045 | 0.033 | 0.027 | -0.041 | 0.008 | 0.025 | 0.005 | 0.027 | -0.042 |
| ABHD17A isoform 2 (UniProt Q96GS6) | 0.002 | 0.01 | 0.04 | 0.065 | -0.595 (active) | -0.008 | 0.017 | -0.052 | 0.104 | 0.059 | -0.194 | 0.086 | 0.012 | 0.034 | 0.032 | 0.069 | 0.081 | 0.027 | -0.038 | 0.077 |
| AK6 (UniProt Q9Y3D8) | -0.154 | -0.121 | -0.045 | 0.03 | 0.018 | -0.095 | 0.092 | -0.053 | 0.095 | -0.09 | 0.009 | -0.052 | 0.003 | 0.012 | -0.035 | 0.053 | 0.03 | 0.006 | -0.049 | -0.01 |
